{
  "source": "PubChem BioAssay (EPA / NIEHS)",
  "note": "Active and inactive are the calls of the source. How the source made its calls: active means hit-call score of the fitted dose curve at least 0.9, where 1 is the maximum; inactive means score below 0.9.",
  "data": [
    {"test": "CEETOX_H295R_DOC: CeeTox H295R High-throughput Steroidogenesis Assay for DOC (AID 2283439)", "conditions": "actives raise or lower the signal", "protocol": "CEETOX_H295R is a cell-based, multiplexed-readout assay that uses H295R, a human adrenal gland cell line, with measurements taken at 48 hours after chemical dosing in a 96-well plate.CEETOX_H295R_DOC is one of 23 assay component(s) measured or calculated from the CEETOX_H295R assay. It is designed to make measurements of hormone induction, a form of inducible reporter, as detected with absorbance signals by HPLC-MS-MS technology.Data from the assay component CEETOX_H295R_DOC was analyzed into 1 assay endpoint. This assay endpoint, CEETOX_H295R_DOC, was analyzed with bidirectional fitting relative to DMSO as the negative control and baseline of activity. Using a type of inducible reporter, gain or loss-of-signal activity using HPLC-MS-MS was used to understand synthesis of 11-Deoxycorticosterone in H295R cell line at 48hr of chemical exposure. To generalize the intended target to other relatable targets, this assay endpoint is annotated to the steroid hormone intended target family, where the subfamily is glucocorticoids.\nCell culture and media preparation procedures were conducted in accordance with OECD Test No. 456 guidelines, with minor modifications. H295R cells (ATCC CRL-2128) were expanded for 5 passages and frozen in batches in liquid nitrogen. Prior to the steroidogenesis assay, H295R cells were thawed and passed at least 4 times. The maximum passage was 10. Cells were maintained in a 1:1 mixture of DMEM/F12 supplemented with 5ml/L ITS+ Premix (BD Bioscience) and 12.5 ml/L Nu-Serum (BD Bioscience). After seeding cells into 96-well plates at 50-60% confluency, cells were allowed to adhere overnight. Prior to chemical testing, culture medium was replaced with 175 uL medium containing 10 uM forskolin to stimulate steroidogenesis for 48 hours. Following prestimulation, forskolin medium was replaced with medium containing test chemical solubilized in DMSO (ensuring a final concentration of 0.1% DMSO). Test chemicals were incubated for 48 hours, then the medium was removed and split into 2 vials containing approximately 75uL each, and stored at -80 C prior to hormone analysis. For steroid quantification, media samples were shipped to OpAns, LLC (Durham, NC) on dry ice, and samples were thawed to room temperature prior to liquid-liquid extraction. Steroid hormones were extracted from media samples using methyl tertbutyl ether (MTBE). An extra derivatization with dansyl chloride was included for estrogen (estrone and estradiol) detection only. Steroid hormones were separated by HPLC, eluted using a reverse phase C18 gradient with electrospray positive ionization, followed by quantification by tandem mass spectrometry (MS/MS). Data were acquired on a MassHunter Workstation Acquisition version B03.01 (Agilent Technologies, Inc.) and processed using MassHunter Quantitative Analysis for QQQ. Accuracy was determined for each hormone analyte from 3 standards to determine upper and lower limits of quantification (ULOQ and LLOQ, respectively) using a 7-point standard curve. Precision and accuracy of the extraction and quantification methods were calculated as the percent relative standard deviation (%RSD) of the spiked standards and percent spiked standard recovered, respectively. […] Test medium was removed following chemical exposure, and cell viability was evaluated in the same wells by MTT. MTT procedures were as follows: after removal of test medium, 500 uL of 0.5 mg/ml of 3-[4,5-dimethylthiazol-2-y]2,5-diphenyltetrazoliumbromide solution was added to the cells. Following a 4-hour incubation at 37 C and 5% CO2 to allow formazan-crystal formation, the MTT solution was removed and blue formazan salt crystals were solubilized using 500uL anhydrous isopropanol with shaking for 20 minutes. Absorbance was read at 570 and 650nm using a Packard Fusion microplate reader. Background correction of absorbance units was used to determine percent change relative to controls. […]", "values": [
      {"smiles": "Fc1ccc(C2(Cn3cncn3)OC2c2ccccc2Cl)cc1", "note": "(centres undefined)", "AC50": "2080 nM (active)"},
      {"smiles": "CN(CCCC(=O)c1cccnc1)N=O", "outcome": "inactive"},
      {"smiles": "Oc1ccc(-c2ccccc2)cc1", "outcome": "inactive"},
      {"smiles": "Nc1ccc(-c2ccc(N)c(Cl)c2)cc1Cl", "outcome": "inactive"},
      {"smiles": "CCOP(=S)(OCC)Oc1nc(Cl)c(Cl)cc1Cl", "outcome": "inactive"},
      {"smiles": "C1CCC(NC2CCCCC2)CC1", "outcome": "inactive"},
      {"smiles": "C[C@]12CC[C@H](O)CC1=CC[C@@H]1[C@@H]2CC[C@]2(C)C(=O)CC[C@@H]12", "outcome": "inactive"},
      {"smiles": "CC12CC1(C)C(=O)N(c1cc(Cl)cc(Cl)c1)C2=O", "note": "(centres undefined)", "outcome": "inactive"},
      {"smiles": "CCOP(=S)(OCC)SCCS(=O)(=O)CC", "outcome": "inactive"},
      {"smiles": "O=C(Cc1ccccc1)c1ccccc1", "outcome": "inactive"},
      {"smiles": "CCOP(=S)(OCC)SCSP(=S)(OCC)OCC", "AC50": "1370 nM (active)"},
      {"smiles": "CCCCCCCCC(=O)NCc1ccc(O)c(OC)c1", "outcome": "inactive"},
      {"smiles": "O=C(Nc1ccc2[nH]ccc2c1)c1cc2cc(F)ccc2n1Cc1cccc(F)c1", "AC50": "522 nM (active)"},
      {"smiles": "C=CC(=O)N(C)C", "outcome": "inactive"}
    ]}
  ]
}
